# About 8,600 (12%) of roughly 69,000 compounds showed an effect of 50% or more. The sample holds strong results, similar compounds and a random draw of the others, so the mix is not that of the screen.
# Tested on: Plasmodium berghei
# Test: Screen against P. berghei liver stage (PbLuc), transformed with Luciferase, at 10uM
# Format: functional, HepG2
# Conditions: tested at 10 uM
row,Compound,INHIBITION [%]
1,Cc1nc(-c2ccc(C(=O)O)cc2)cc(C2CCCN(C(C)C)C2)n1 (centres undefined),41.2
2,Cc1nc2c(c(C)c1CC(=O)NCc1ccccc1F)c(=O)[nH]n2C,39.2
3,CO[C@@H]1CCN(Cc2cccc(C)n2)[C@@H]2CN(Cc3ccncc3)C[C@@H]21,-64.5
4,Cc1cnc(N2C[C@@H]3[C@@H](C2)OCC(=O)N3CCN(C)C)nc1,73.3
5,CCc1ccc(C2COCCN2C(=O)NCc2cccc(C#N)c2)o1 (centres undefined),-92.8
6,CN(C)CCCN(Cc1cnn(C)c1)Cc1ccco1,-9.35
7,C1CCC(CNC2CCSCC2)(N2CCOCC2)CC1,51.1
8,CN(Cc1ccncc1)C(=O)CCNS(=O)(=O)c1cccnc1,20.9
9,CC(C)c1cc(NC(=O)CNC2CCc3ncnn3C2)on1 (centres undefined),65.3
10,O=C1COC2(CCN(Cc3ccco3)CC2)CN1,27.6
11,CN1CCN(Cc2cnc3n2CCN(Cc2cccnc2)CC3)CC1,-1.36
12,Cc1cc(C(=O)N2CCCC2c2noc(C(C)C)n2)c(C)o1 (centres undefined),4.52
13,N#Cc1ccccc1N1CCCN(CC(=O)Nc2ccc(Cl)cn2)CC1,37.7
14,Fc1cccc(-c2nc(CN3CCCC(Cn4cncn4)C3)co2)c1 (centres undefined),11.9
15,CC(C)c1noc(C(C)N2CCN(c3ccc(C#N)cn3)CC2)n1 (centres undefined),45.9
16,COc1cccc(-n2cc(-c3ccnc(NC(CO)C(C)C)n3)cn2)c1 (centres undefined),-40.6
17,NCC1CCN(c2cnn(CCCn3cccn3)c(=O)c2)CC1,61
18,Cc1nn(C)c(N2CCCN(C)CC2)c1CNC(=O)C(C)(C)C,-49.5
19,CC(C)n1ccnc1CNC(=O)c1cccc(CCC(C)(C)O)c1,54.5
20,Cn1nccc1CCC(=O)NC1CCCN(c2ccccn2)C1 (centres undefined),25.05
21,Cc1ocnc1C(=O)N(C)[C@@H]1CCC[C@@H](N2CCCC2)[C@@H]1O,39.3
22,COCCC1COC2(CCN(C(=O)c3ccccc3)CC2)C1 (centres undefined),40.4
23,COCCN1C[C@@H](C)[C@@]2(COCCN(C(=O)c3ccncc3)C2)C1,-8.85
24,CC(NC(=O)c1cccs1)C(=O)NCc1cccnc1N1CCCCC1 (centres undefined),2.26
25,CN(C(=O)C1CCCC1)C(c1cccc(F)c1)c1ccccn1 (centres undefined),5.7
26,Cc1occc1C(=O)N1CCCC2(CCN(c3ccccc3)C2=O)C1 (centres undefined),-54.5

row,Compound,INHIBITION [%]
1,CCN(CC1CCOC1)C(=O)c1ccc(N(C)C)cc1F (centres undefined),13.8
2,O=C(NCc1cccnc1)C1CN(c2cnc3ccccc3n2)CCN1 (centres undefined),37.8
3,CCC(=O)Nc1nnc(CCOc2ccc(OC)cc2)s1,40
4,C=C(C)Cn1c(=O)nc(N)c2c(-c3ccc(OC)cc3)csc21,33.2
5,O=C(C1=CCCC1)N1CCC[C@]2(C[C@@H](OCc3ccncc3)CO2)C1,-9.67
6,COCC1COCCC12CCN(C(=O)COc1ccccc1)CC2 (centres undefined),-10.3
7,Cc1ccc(N2CCC(CCN3CCCC3=O)CC2)nn1,27.7
8,COc1cc(CNCCc2cnn(C)c2)cc2c1OCO2,-3.75
9,CCOc1cc(CN2CCCC2)ccc1Oc1cccc(C#N)n1,47.6
10,Cc1cc(CN2CCC3(CC2)CC(Nc2ncccn2)CO3)nn1C (centres undefined),-0.813
11,Cc1cccc(CC2COCCN(Cc3nccn3C)C2)n1 (centres undefined),26.3
12,CCOc1ccc(CN2CC[C@@H]3CC[C@H](C2)N3)cc1CO,31.2
13,Cc1cccc2c(CCNC(=O)[C@H](N)c3ccccc3)c[nH]c12,61.1
14,CCN(C)Cc1cccc(CNC(=O)CSCc2ccncc2)c1,35.4
15,Fc1cccc(C(NCc2ncc[nH]2)c2ccccc2)c1 (centres undefined),78.2
16,CN(C)C[C@H]1OC[C@@H]2CCN(C(=O)c3ccc[nH]3)C[C@@H]21,29.8
17,Cc1nnsc1C(=O)NCC1CCN(c2ccccn2)CC1,14.6
18,Cn1cnc2c1CCN(CCS(=O)(=O)c1ccc(Cl)cc1)C2,52.3
19,CNS(=O)(=O)c1ccc(C(=O)Nc2ccc3c(c2)C(=O)NC3)cc1,-5.26
20,COc1ccc(CC(=O)N2CC(=O)NCC(C)(C)C2)cc1,60.1
21,Cc1nc2cc(=O)[nH]n2c(C)c1CC(=O)NCc1ccc(C#N)cc1,41.2
22,CC(=O)N1CCOC(c2c(C(=O)NC(C)(C)C)sc3ccccc23)C1 (centres undefined),-84.7
23,COc1ccc2c(c1)CC(C(=O)N(C)CCCc1cnn(C)c1)CO2 (centres undefined),-1.91
24,O=C(c1ccc(F)cc1)N1CC[C@H]2[C@H]1CCN2CC1CC1,-12.2
25,Cc1cc(C(=O)Nc2ccn(CCCN3CCCC3)n2)c(C)o1,18.2
26,CC(C)CNc1nnc(SC(C(=O)NCc2cccnc2)C(C)C)s1 (centres undefined),-11.3

row,Compound,INHIBITION [%]
1,O=C1NCCN(C(=O)c2cn3ccsc3n2)C1c1cccc(F)c1 (centres undefined),43.6
2,CNC(=O)c1ccc(CNc2ccncc2Cl)cc1,57.7
3,CCc1csc(C2CCCN(C(=O)c3ccncc3)C2)n1 (centres undefined),6.1
4,Cc1nc2ccccc2nc1CN1CCn2nc(CCC(=O)O)cc2C1,36
5,O=C(NCc1cccs1)[C@@H]1CC[C@@H]2[C@@H](CCN2c2ncccn2)O1,3.25
6,CNc1ncc(-c2csc(NC(=O)C[C@H]3COCCN3)n2)cn1,24.8
7,N#Cc1ccnc(N2CCN(C(=O)NC3CCS(=O)(=O)C3)CC2)c1 (centres undefined),-19.9
8,COc1ccccc1CN1CCC(c2nccc(C)n2)C1 (centres undefined),38.3
9,COc1ccc(CCNC(=O)N2CCN(C)[C@@H]3CS(=O)(=O)C[C@@H]32)cc1,31.9
10,Cc1ccc(S(=O)(=O)NC[C@H]2OC[C@@H](NCc3cccs3)[C@@H]2O)cc1,52.5
11,CC(=O)N1CCC(N2CCOC(CC3CCCCC3)C2)CC1 (centres undefined),35.2
12,CC(=O)Nc1nc(C(=O)Nc2ccc(F)cc2)cs1,31.1
13,CCC[C@H]1CN(Cc2cc(C)no2)C[C@@H]1NC(=O)C1(COC)CCC1,59.3
14,Cc1cc(NCc2csc(-c3ccsc3)n2)no1,-92.1
15,CCOC(=O)N1CCN(C(=O)C(CC)n2cccn2)CC1 (centres undefined),31.2
16,CCc1nsc(N2CCCN(C(=O)c3ccc(OC)cc3)CC2)n1,33.5
17,Cc1cc(C(F)(F)F)c2c(=O)n(Cc3cc(C)on3)n(C)c2n1,42.1
18,Cc1nnc(N2CCN(C(=O)NC3CC3)CC2)c(C(N)=O)c1C,56.5
19,Cc1cnc(N2CCc3c(c(COc4cncnc4)nn3C)C2)nc1,53.9
20,Cc1cccc(Nc2cc(C)nc(C3CCN(C(C)C)C3)n2)n1 (centres undefined),60.9
21,COc1cc(N2CCC3(CC2)OCC(=O)NC3C)ncn1 (centres undefined),10.6
22,Cc1cccc(C)c1OCCC(=O)N1CCC(c2nncn2C)CC1,55.9
23,Cc1cnc(NCCCN2CCc3ccccc32)nc1,-15.4
24,O=C(c1ncc(F)cc1F)N1CCC(c2ncc[nH]2)CC1,29.4
25,CC(C)CN(Cc1ccsc1)C(=O)CCCn1cncn1,62.8
26,Cc1ccc2c(n1)N(CC1CC1)CCN(C(=O)c1ccncc1F)C2,-37.4

row,Compound,INHIBITION [%]
1,CCOc1ccccc1OC1CCN(C(=O)c2c[nH]nn2)CC1,33.8
2,CNC(=O)C1CN(Cc2c[nH]cn2)CCN(C2CCOCC2)C1 (centres undefined),25.6
3,O=C(c1cscn1)N1CCc2ncc(CN3CCCC3)n2CC1,23.1
4,Cc1cc(Cc2ccccc2)cc(C2CCCNC2)n1 (centres undefined),28.5
5,COc1cc(C)sc1C(=O)N1CCC(Nc2cccnc2)CC1,18.5
6,Cc1cc(C(=O)N2CC[C@@H]3CN(CCC(C)C)S(=O)(=O)[C@@H]3CC2)no1,6.27
7,O=C(NCCO)C1(Cc2ccccc2-c2ccncc2)CCOCC1,-17.7
8,CS(=O)(=O)NC1CCN(Cc2coc(-c3ccc(Cl)cc3)n2)CC1,79.5
9,COc1cc(C2SCC(=O)Nc3[nH]ncc32)cc2c1OCO2 (centres undefined),30.2
10,COc1cccc(NC(=O)CCCc2nc(C(C)C)no2)c1,26.5
11,O=C(NCc1cn2c(n1)SCC2)c1cn(CCN2CCCCC2)nn1,21
12,Cc1ccc(-c2cc(C(=O)NCCN3CCCS3(=O)=O)[nH]n2)o1,-7.25
13,Cc1noc(NC(=O)c2ccc(OC(F)(F)F)cc2)n1,87.6
14,Cn1cccc1-c1nnc(C2(c3ccc4c(c3)OCO4)CCOCC2)o1,41.8
15,O=C(NCC(F)(F)F)c1ccc(-c2ccco2)[nH]c1=O,14.4
16,Cc1noc(NC(=O)c2cccc(Br)c2)n1,88.2
17,CCN(CC)CCC(=O)N1CCc2c(nc(N(C)C)nc2N(C)C)C1,30.1
18,Cc1ccc(CNc2ccccc2SCCC(N)=O)s1,39.7
19,Oc1cc(-c2cccs2)nc(C2CCCN(CC3=CCCOC3)C2)n1 (centres undefined),23.9
20,COC(=O)Cn1c(=O)[nH]c2cn(-c3ccc(F)cc3)c(=O)n21,31
21,Cc1cc(C(F)(F)F)cc(=O)n1Cc1nc(C(C)C)no1,23
22,COc1cc(S(=O)(=O)N2CCc3cc(Br)ccc32)cc(C(=O)O)c1OC,62.6
23,CN(CCCSc1ccccc1)C(=O)Cn1ncc(N(C)C)cc1=O,31.7
24,Cc1noc(C)c1C(=O)N(C)C(C)c1cccnc1 (centres undefined),79
25,O=C(NCCCn1nc2ccccn2c1=O)Nc1ccc(F)cc1F,-17
26,CCCNCc1cn(Cc2ccccc2)nc1-c1cccnc1,16.5

# From ChEMBL document CHEMBL4513216, “Probing the Open Global Health Chemical Diversity Library for Multistage-Active Starting Points for Next-Generation Antimalarials” (ACS Infect Dis, 2020)
